The list is not random: actives were taken first. Their share in the collection is about 12%.
PLK1 PBD inh: qHTS for Inhibitors of PLK1-PDB (polo-like kinase 1 - polo-box domain): Primary Screen | Potency, µM, hits mostly inhibitors | actives 2.8% (n = 360,000) | Serine/threonine-protein kinase PLK1 (Homo sapiens), P53350 | Plk1 PBD binding of FITC phosphopeptide, fluorescence polarization; note: series mostly up to about 57 µM; nearly all actives have a fitted effect of over 65% in size
PI5P4K alpha inh: qHTS for Inhibitors of phosphatidylinositol 5-phosphate 4-kinase (PI5P4K) | max response, % | Phosphatidylinositol 5-phosphate 4-kinase type-2 alpha (Homo sapiens), P48426 | AID 652105, 2013 | PI5P4Kalpha enzyme, ADP-Glo luminescence, 60 min; stronger effect = lower value | actives 1.2% (n = 330,000); active = max response of -50% or lower; inconclusive = between -30% and -50%; inactive = -30% or higher; note: value at the top dose of about 77 µM
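Human PI5P4Kalpha with substrate in 0.038 M HEPES pH 7.4, 0.28 mM EGTA, 0.1% CHAPS, 5% DMSO; reaction started with 5 microM ATP (final), 60 min at room temperature. ADP formed read by ADP-Glo luminescence.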
BAZ2B inh: qHTS Assay for Inhibitors of BAZ2B; Bromodomain adjacent to zinc finger domain protein 2B (Homo sapiens), Q9UIF8; AlphaScreen BAZ2B-H3K14Ac peptide displacement; Potency, µM (top dose mostly 114 µM), most hits filed as inhibitors; actives 4.4% (n = 360,000); note: nearly all actives have a fitted effect of over 60% in size
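AlphaScreen displacement: compounds (up to 110uM) incubated 30 min at room temperature with a preformed 50 nM BAZ2B/50 nM biotinylated H3K14Ac peptide complex in PBS pH 7.4 with Tween-20. Donor and acceptor beads at 10 ug/mL final added, 20 min light-protected before reading.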
JMJD2A Tudor: qHTS Assay for Inhibitors of JMJD2A-Tudor Domain; Lysine-specific demethylase 4A (Homo sapiens), O75164; AlphaScreen JMJD2A-Tudor / H3K4me3 peptide binding; Potency, µM (doses to about 114 µM), hits mostly inhibitors; actives 4.4% (n = 390,000); AID 504339, 2011; note: nearly all actives have a fitted effect of over 50% in size
HP1b chromo inh: HTS for Inhibitors of HP1-beta Chromodomain Interactions with Methylated Histone Tails; AlphaScreen HP1-beta / biotin-H3K9me3 peptide binding; actives 0.56% (n = 390,000); Potency, µM (series often up to 114 µM), most hits filed as inhibitors; note: nearly all actives have a fitted effect of over 70% in size
Target sequence (P83916 whole entry, looked up): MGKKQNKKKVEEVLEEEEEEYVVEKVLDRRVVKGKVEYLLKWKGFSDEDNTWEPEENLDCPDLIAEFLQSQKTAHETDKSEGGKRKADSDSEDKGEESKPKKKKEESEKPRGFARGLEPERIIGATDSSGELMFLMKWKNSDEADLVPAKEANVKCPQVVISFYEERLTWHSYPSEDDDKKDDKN
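AlphaScreen: HP1-beta (50 nM) preformed 30 min with biotin-H3(1-18)K9me3 peptide (50 nM) in PBS pH 7.4, 0.01% Tween-20. Compound added for 30 min at RT, then streptavidin donor/nickel chelate acceptor beads (10 ug/mL) for 30 min.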
G9a inh: qHTS Assay for Inhibitors of Histone Lysine Methyltransferase G9a; Histone-lysine N-methyltransferase EHMT2 (Homo sapiens), Q96KQ7; G9a H3K9 monomethylation, AlphaScreen, 2 h; Potency, µM (titrated, usually from 102 µM), actives largely listed as inhibitors; actives 8.8% (n = 350,000); note: nearly all actives have a fitted effect of over 75% in size
Target sequence (Q96KQ7 913-1193 limits assumed): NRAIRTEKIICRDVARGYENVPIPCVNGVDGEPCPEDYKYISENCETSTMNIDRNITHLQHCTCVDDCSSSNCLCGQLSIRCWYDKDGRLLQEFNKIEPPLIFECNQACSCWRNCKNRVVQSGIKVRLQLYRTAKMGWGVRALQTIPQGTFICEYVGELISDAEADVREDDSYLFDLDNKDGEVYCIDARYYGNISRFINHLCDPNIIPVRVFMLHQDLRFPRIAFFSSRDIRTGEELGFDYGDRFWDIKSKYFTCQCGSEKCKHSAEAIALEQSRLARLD
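Using a bead-based AlphaScreen, monomethylated H3K9 product from 2 h room-temperature reactions (G9a 20 nM, peptide 500 nM, SAM 20 uM) was detected with 0.5 ug/mL rabbit anti-H3K9me1 antibody.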
Numbers stand for hits; i = inactive; ? = inconclusive; nt = not tested or not shown; [ ] = another dose, or the depositor's remark. Unless noted, calls come from the whole dose curve; as a rule, active = well fitted curve in the direction sought with a large enough effect; inconclusive = small, poorly fitted or top-dose-only effect, or another doubt; inactive = no such curve, though single readings can be large; an effect the other way counts as inactive or inconclusive.

SMILES | PLK1 PBD inh | PI5P4K alpha inh | BAZ2B inh | JMJD2A Tudor | HP1b chromo inh | G9a inh
Cc1c(Cl)cccc1NC(=O)CCC(=O)N/N=C/c1ccc[nH]1 | i | i | i | i | i | 18µM
COc1ccc(C(CCN2CCCC(C)C2)c2c(OC)cc(OC)c3c2OC(=O)CC3c2cc(OC)c(OC)c(OC)c2)cc1 (stereo not drawn) | i | i | i | i | i | i
Cc1ccc(-c2csc(-c3cc4c([nH]c3=O)CC(c3ccccc3)CC4=O)n2)cc1 (stereo not drawn) | nt | nt | 79µM | 89µM | i | 2.5µM
Cc1nc(NCCOc2ccccc2)sc1C(=O)Nc1ccccc1 | i | i | i | i | i | 45µM
CCOC(=O)[C@]12CCCC=C1N(Cc1ccco1)C(=O)[C@H](CC(=O)NCC1CCCCC1)C2 | i | i | nt | nt | nt | nt
Fc1ccc(C2c3cccn3CCN2C(=S)Nc2cccc(F)c2)cc1 (stereo not drawn) | i | i | ? | i | i | i
Cn1c(=S)c2[nH]c(SCCC(C)(C)C)nc2n(C)c1=O | i | i | nt | 22.4µM | i | nt
Cc1cc(C)c(OCC(=O)OCC(=O)NCCC2=CCCCC2)c(C)c1 | i | i | i | i | i | i
COc1cccc(C(c2cccc(OC)c2)c2ccccc2C(=O)O)c1 | i | i | nt | i | i | nt
CC(C)CN(C(=O)CSc1nnc(-c2cccs2)n1N)c1c(N)n(Cc2ccccc2)c(=O)[nH]c1=O | i | i | i | i | i | 50µM
OC(COc1cccc2ccccc12)CN1CCN(c2ccccc2Cl)CC1 (stereo not drawn) | i | i | i | i | i | i
Cc1ccc(NC(=O)CSc2n[nH]c(-c3ccc(F)cc3)n2)cc1F | nt | nt | i | i | i | i
CCOC(=O)C1=C(C)N(CCCC(=O)O)C(=O)NC1c1ccc(Cl)cc1 (stereo not drawn) | i | -93 | i | i | i | i
COc1ccc(Cl)cc1C(=O)Nc1ccncc1 | i | i | i | i | i | ?
O=c1cc(C(F)(F)F)nc(SCc2cccc3ccccc23)[nH]1 | 29.9µM | i | i | i | i | i
Cc1cc(C)c(C(=O)OCC(=O)NC(=O)c2ccccc2)c(C)c1 | i | i | i | i | i | i
COc1ccc(N2CCN(C(=O)c3cc(C4CC4)nn3-c3ccccc3)CC2)cc1 | i | i | 45µM | 50µM | ? | ?
COc1ccccc1CNC(=O)c1cc(C(C)=O)c[nH]1 | i | i | i | i | i | i[2.33 µM]
COC(=O)C1=C(C)N(CCCC(=O)O)C(=O)NC1c1cccc(OC)c1 (stereo not drawn) | i | -52 | nt | i | i | nt
Cc1ccc(-c2cc(C(=O)NCc3ccco3)c3ccccc3n2)s1 | i | ? | ? | i | i | 50µM
Cc1[nH]c2ccc(OCc3ccccc3)cc2c1CCN1C(=O)OC(C)(C)C1(C)O (stereo not drawn) | i | i | ? | ? | i | 79µM
Cc1ccc(-n2nc(C(=O)N3CCCCC3C)c(=O)n(C)c2=O)cc1 (stereo not drawn) | nt | nt | i | i | i | i
CC1(C)CC(=O)c2cc(-c3nc(-c4ccccc4)cs3)c(=O)[nH]c2C1 | nt | nt | i | i | i | i
CCN1CCN(c2ccc(S(=O)(=O)N3CCOCC3)cc2NC(=O)c2ccc(Cl)cc2Cl)CC1 | i | i | i | i | i | 12.6µM
CCCNc1c(NC(=O)C2CCC(C)CC2)c(=O)oc2ccccc12 (stereo not drawn) | i | i | i | i | i | nt
CCOc1ccc2[nH]c(=O)c(C(c3nnnn3Cc3ccco3)N3CCC(C)CC3)cc2c1 (stereo not drawn) | ? | i | i | i | i | ?
Cc1cc(/C=C\c2nc(O)c([N+](=O)[O-])c(=O)[nH]2)c(C)n1-c1ccccc1 | i | -63 | 45µM | 56µM | ? | 50µM
Cc1cc2oc(=O)c3c(c2cc1OCc1nn[nH]n1)CCCC3 | i | nt | ? | i | i | 71µM
